{"source": "the supplement of paper PMC11865577", "assay_in_all_cases": "normalised indicator fluorescence (fraction of RNA + indicator signal without compound); higher = less displacement of indicator (weaker competition)", "settings_in_all_cases": "compound concentration: 5 uM, 30 min", "key": {"[1]": {"test_system": "SARS-CoV-2 low-rank motif (SARS-low)", "how_it_was_run": "(§1)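 Values are ratios: indicator fluorescence, less a buffer-plus-indicator blank, over the RNA-plus-indicator signal with no compound, as the mean of two independent experiments. This displacement screen used TO-PRO-1 or TO-PRO-3 with RNA in 96-well plates, in 20 mM phosphate pH 7.0, 20 mM NaCl, 80 mM KCl. Compounds went in at about 5 uM final, and readings were taken after 30 min on an Infinite 200 PRO at 485 or 620 nm excitation.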"}, "hsa-mir-191 loop": {"test_system": "hsa-mir-191 loop", "how_it_was_run": "as §1"}, "hsa-mir-21 loop": {"test_system": "hsa-mir-21 loop", "how_it_was_run": "as §1"}, "hsa-mir-221 loop": {"test_system": "hsa-mir-221 loop", "how_it_was_run": "as §1"}, "hsa-mir-374a loop": {"test_system": "hsa-mir-374a loop", "how_it_was_run": "as §1"}, "hsa-mir-6850 loop": {"test_system": "hsa-mir-6850 loop", "how_it_was_run": "as §1"}, "[2]": {"settings": "indicator: TO-PRO-1 0.1 uM, RNA concentration: 0.1 uM"}, "[3]": {"settings": "indicator: TO-PRO-3 0.5 uM, RNA concentration: 0.5 uM"}}, "note": "Where a name gives a salt, the structure may show the parent alone."}
{"smiles": "COC1=C2C[C@@H](C)C[C@H](OC)[C@H](O)[C@@H](C)/C=C(\\C)[C@H](OC(N)=O)[C@@H](OC)/C=C\\C=C(/C)C(=O)NC(=CC1=O)C2=O", "note": "[Geldanamycin]", "values": [{"measurement": "normalised indicator fluorescence", "setting": "[1]; [2]", "result": 1.15}, {"measurement": "normalised indicator fluorescence", "setting": "[1]; [3]", "result": 1.36}]}
{"smiles": "O=C(Nc1nc2ccc(NC(=O)C34CC5CC(CC(C5)C3)C4)cc2s1)c1ccccc1", "values": [{"measurement": "normalised indicator fluorescence", "setting": "[1]; [2]", "result": 1.49}, {"measurement": "normalised indicator fluorescence", "setting": "[1]; [3]", "result": 1.12}]}
{"smiles": "CC(=O)CCCCn1c(=O)c2c(ncn2C)n(C)c1=O", "note": "[Pentoxifylline]", "values": [{"measurement": "normalised indicator fluorescence", "setting": "[1]; [2]", "result": 1.23}, {"measurement": "normalised indicator fluorescence", "setting": "[1]; [3]", "result": 1.05}]}
{"smiles": "Fc1ccc(-c2nc3n(c2-c2ccncc2)CCS3)cc1", "values": [{"measurement": "normalised indicator fluorescence", "setting": "[1]; [2]", "result": 1.3}, {"measurement": "normalised indicator fluorescence", "setting": "[1]; [3]", "result": 1.15}]}
{"smiles": "O=c1cc(-c2ccccc2)oc2cc(O)c(O)c(O)c12", "note": "[Baicalein]", "values": [{"measurement": "normalised indicator fluorescence", "setting": "[1]; [2]", "result": 0.791}, {"measurement": "normalised indicator fluorescence", "setting": "[1]; [3]", "result": 0.739}]}
{"smiles": "CCc1cc(C(N)=S)ccn1", "note": "[Ethinamide]", "values": [{"measurement": "normalised indicator fluorescence", "setting": "[1]; [2]", "result": 1.15}, {"measurement": "normalised indicator fluorescence", "setting": "[1]; [3]", "result": 1.12}]}
{"smiles": "O=C1CCc2ccccc2C1", "note": "[Beta-Tetralone]", "values": [{"measurement": "normalised indicator fluorescence", "setting": "[1]; [2]", "result": 1.19}, {"measurement": "normalised indicator fluorescence", "setting": "[1]; [3]", "result": 1.2}]}
{"smiles": "NC(=O)c1ccc(N(C(N)=O)c2c(F)cccc2F)nc1-c1ccc(F)cc1F", "values": [{"measurement": "normalised indicator fluorescence", "setting": "[1]; [2]", "result": 1.28}, {"measurement": "normalised indicator fluorescence", "setting": "[1]; [3]", "result": 1.21}]}
{"smiles": "CO[C@H]1/C=C/O[C@@]2(C)Oc3c(C)c(O)c4c(c3C2=O)C2=NC3(CCN(CC(C)C)CC3)NC2=C(NC(=O)/C(C)=C\\C=C\\[C@H](C)[C@H](O)[C@@H](C)[C@@H](O)[C@@H](C)[C@H](OC(C)=O)[C@@H]1C)C4=O", "note": "[Rifabutin]", "values": [{"measurement": "normalised indicator fluorescence", "setting": "[1]; [2]", "result": 1.1}, {"measurement": "normalised indicator fluorescence", "setting": "[1]; [3]", "result": 1.16}]}
{"smiles": "COc1ccc(C2CC(=O)c3c(O)cc(OC4OC(COC5OC(C)C(O)C(O)C5O)C(O)C(O)C4O)cc3O2)cc1OC", "note": "(stereo not drawn) [Methyl hesperidin]", "values": [{"measurement": "normalised indicator fluorescence", "setting": "[1]; [2]", "result": 1.08}, {"measurement": "normalised indicator fluorescence", "setting": "[1]; [3]", "result": 1.37}]}
{"smiles": "COc1ccc([C@@H]2OC[C@H]3[C@@H]2CO[C@@H]3c2ccc(O[C@@H]3O[C@H](CO)[C@@H](O)[C@H](O)[C@H]3O)c(OC)c2)cc1OC", "note": "[Forsythin]", "values": [{"measurement": "normalised indicator fluorescence", "setting": "[1]; [2]", "result": 1.1}, {"measurement": "normalised indicator fluorescence", "setting": "[1]; [3]", "result": 1.16}]}
{"smiles": "N=C(NCCCCCCNC(=N)NC(=N)Nc1ccc(Cl)cc1)NC(=N)Nc1ccc(Cl)cc1", "note": "[Chlorhexidine hydrochloride]", "values": [{"measurement": "normalised indicator fluorescence", "setting": "[1]; [2]", "result": 1.01}, {"measurement": "normalised indicator fluorescence", "setting": "[1]; [3]", "result": 1.01}]}
{"smiles": "CC1(C)CC(=O)c2c(C(F)(F)F)nn(-c3ccc(C(N)=O)c(N[C@H]4CC[C@H](O)CC4)c3)c2C1", "values": [{"measurement": "normalised indicator fluorescence", "setting": "[1]; [2]", "result": 1.02}, {"measurement": "normalised indicator fluorescence", "setting": "[1]; [3]", "result": 1.08}]}
{"smiles": "COc1ccc(O)cc1", "note": "[4-Methoxyphenol]", "values": [{"measurement": "normalised indicator fluorescence", "setting": "[1]; [2]", "result": 1.12}, {"measurement": "normalised indicator fluorescence", "setting": "[1]; [3]", "result": 1.27}]}
{"smiles": "CNc1ccc([N+](=O)[O-])c(Nc2ccc3[nH]ncc3c2)n1", "values": [{"measurement": "normalised indicator fluorescence", "setting": "[1]; [2]", "result": 1.01}, {"measurement": "normalised indicator fluorescence", "setting": "[1]; [3]", "result": 1.14}]}
{"smiles": "CC1=C[C@]2(O)O[C@@]3(CC2=C(C)C)[C@@H](C)CC[C@@H]13", "note": "[Curcumenol]", "values": [{"measurement": "normalised indicator fluorescence", "setting": "[1]; [2]", "result": 1.11}, {"measurement": "normalised indicator fluorescence", "setting": "[1]; [3]", "result": 1.05}]}
{"smiles": "Nc1c(Br)cc(Br)cc1CN[C@H]1CC[C@H](O)CC1", "note": "[Ambroxol]", "values": [{"measurement": "normalised indicator fluorescence", "setting": "[1]; [2]", "result": 0.985}, {"measurement": "normalised indicator fluorescence", "setting": "[1]; [3]", "result": 0.984}]}
{"smiles": "CN1CCN(c2ccc(C(=O)Nc3n[nH]c4ccc(Cc5cc(F)cc(F)c5)cc34)c(NC3CCOCC3)c2)CC1", "note": "[Entrectinib]", "values": [{"measurement": "normalised indicator fluorescence", "setting": "[1]; [2]", "result": 1.16}, {"measurement": "normalised indicator fluorescence", "setting": "[1]; [3]", "result": 1.39}]}
{"smiles": "Cc1c(C)c2c(c(C)c1O)CCC(C)(C(=O)O)O2", "note": "(stereo not drawn) [Trolox]", "values": [{"measurement": "normalised indicator fluorescence", "setting": "[1]; [2]", "result": 1.24}, {"measurement": "normalised indicator fluorescence", "setting": "[1]; [3]", "result": 1.07}]}
{"smiles": "CC1=CC(=O)c2c(O)cccc2C1=O", "note": "[Plumbagin]", "values": [{"measurement": "normalised indicator fluorescence", "setting": "hsa-mir-191 loop; [2]", "result": 1.02}, {"measurement": "normalised indicator fluorescence", "setting": "hsa-mir-191 loop; [3]", "result": 1.01}, {"measurement": "normalised indicator fluorescence", "setting": "hsa-mir-21 loop; [2]", "result": 0.979}, {"measurement": "normalised indicator fluorescence", "setting": "hsa-mir-21 loop; [3]", "result": 0.979}, {"measurement": "normalised indicator fluorescence", "setting": "hsa-mir-221 loop; [2]", "result": 1.02}, {"measurement": "normalised indicator fluorescence", "setting": "hsa-mir-221 loop; [3]", "result": 1.05}, {"measurement": "normalised indicator fluorescence", "setting": "hsa-mir-374a loop; [2]", "result": 1.17}, {"measurement": "normalised indicator fluorescence", "setting": "hsa-mir-374a loop; [3]", "result": 1.15}, {"measurement": "normalised indicator fluorescence", "setting": "hsa-mir-6850 loop; [2]", "result": 0.922}, {"measurement": "normalised indicator fluorescence", "setting": "hsa-mir-6850 loop; [3]", "result": 1.01}]}
{"smiles": "COc1ccc2c(c[n+](C)c3c4cc5c(cc4ccc23)OCO5)c1OC", "note": "[Chelerythrine chloride]", "values": [{"measurement": "normalised indicator fluorescence", "setting": "hsa-mir-191 loop; [2]", "result": 0.626}, {"measurement": "normalised indicator fluorescence", "setting": "hsa-mir-191 loop; [3]", "result": 0.656}, {"measurement": "normalised indicator fluorescence", "setting": "hsa-mir-21 loop; [2]", "result": 0.586}, {"measurement": "normalised indicator fluorescence", "setting": "hsa-mir-21 loop; [3]", "result": 0.724}, {"measurement": "normalised indicator fluorescence", "setting": "hsa-mir-221 loop; [2]", "result": 0.568}, {"measurement": "normalised indicator fluorescence", "setting": "hsa-mir-221 loop; [3]", "result": 0.592}, {"measurement": "normalised indicator fluorescence", "setting": "hsa-mir-374a loop; [2]", "result": 1.01}, {"measurement": "normalised indicator fluorescence", "setting": "hsa-mir-374a loop; [3]", "result": 1.02}, {"measurement": "normalised indicator fluorescence", "setting": "hsa-mir-6850 loop; [2]", "result": 0.335}, {"measurement": "normalised indicator fluorescence", "setting": "hsa-mir-6850 loop; [3]", "result": 0.494}]}
